Measurements reported in PubChem BioAssay (NCATS).
Where “and” joins values, the source holds several entries; their conditions need not be identical. Equal values may be shown once. Inconclusive results are not listed. Where a call stands in place of a potency, no number is given. Some structures have more than one record in an assay (separate samples or runs), and their calls can disagree. Calls of active or inactive are those of the source. Unless noted, the call rests on the fitted dose curve; in most records, active means well fitted curve in the direction sought with a large enough effect; inconclusive means small, poorly fitted or top-dose-only effect, or another doubt; inactive means no such curve, though single readings can be large; an effect the other way counts as inactive or inconclusive.

Assays:
[1] = molecular target: Single-stranded DNA cytosine deaminase (Homo sapiens) (UniProt Q9GZX7); assay: Validation qHTS assay for inhibitors of Activation Induced Cytidine Deaminase (AID): AID signal (AID 1347429)
Single-stranded DNA cytosine deaminase (Homo sapiens), sequence (Q9GZX7 whole entry, looked up): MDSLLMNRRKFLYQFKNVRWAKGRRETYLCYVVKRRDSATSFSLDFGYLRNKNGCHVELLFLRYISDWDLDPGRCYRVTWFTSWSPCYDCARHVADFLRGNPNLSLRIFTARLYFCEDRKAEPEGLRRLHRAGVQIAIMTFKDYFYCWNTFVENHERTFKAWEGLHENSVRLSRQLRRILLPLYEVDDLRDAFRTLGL
In short: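 FRET deamination assay: 1 uM AID (4/3x stock) with UDG, compound up to 114 uM, then 250 nM DJC20/DJC23 substrate (4x stock) for 4 hr at room temperature. NaOH added, 30 min; fluorescence read 540/590 nm.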

[2] = Primary qHTS for inhibitors of La Crosse Virus (LACV) - induced cell death in SH-SY5Y cells (AID 1508616);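 further: top concentration of the series differs between compounds; higher means more rescue of cells from virus-induced death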
In short: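 SH-SY5Y cells (6000/well) plated 24 h, then given compounds by pin transfer and LACV at 0.01 MOI for 6 days at 37C. Viability measured by ATPLite luminescence, normalized to infected DMSO and uninfected DMSO.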

[3] = molecular target: Calcium and integrin-binding protein 1 (Homo sapiens) (UniProt Q99828); assay: Validation qHTS for Identification of Calcium Integrin Binding protein 1 (CIB1) Competitor (AID 1508618); further: potency means the concentration at half of the fitted maximal effect
Calcium and integrin-binding protein 1 (Homo sapiens), sequence (Q99828 whole entry, looked up): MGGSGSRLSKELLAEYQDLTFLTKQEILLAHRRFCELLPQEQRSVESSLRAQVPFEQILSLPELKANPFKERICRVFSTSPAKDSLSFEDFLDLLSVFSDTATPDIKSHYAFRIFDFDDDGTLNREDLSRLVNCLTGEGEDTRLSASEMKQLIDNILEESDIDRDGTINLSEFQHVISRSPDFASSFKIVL
In short: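 CIB1-GST (1 uM final) incubated 15 min at room temperature with compounds (up to 114 uM), then FITC-labelled alphaIIb peptide (100 nM) added. FP read (Ex 480/Em 540) after 15 min, pH 7.4 buffer containing 5 mM CaCl2.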

[4] = molecular target: Calcium and integrin-binding protein 1 (Homo sapiens) (UniProt Q99828); assay: Primary qHTS for Identification of Calcium Integrin Binding Protein 1 (CIB1) Competitor (AID 1508620); further: potency means the concentration at half of the fitted maximal effect
In short: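 Fluorescence polarization competition: CIB1-GST (1 uM final) preincubated with compound 15 min at room temperature, then FITC-labeled alphaIIb peptide (100 nM final) added for another 15 min. Polarization read at Ex 480/Em 540.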

[5] = Primary qHTS for small molecule stabilizers of the endoplasmic reticulum resident proteome: Secreted ER Calcium Modulated Protein (SERCaMP) assay (AID 1508630)
In short: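 GLuc-SERCaMP-expressing SH-SY5Y cells, pretreated 16 h with compound, are challenged with thapsigargin to empty ER calcium stores; after 4 h, coelenterazine is added directly to the medium and luminescence is imaged.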

[6] = A High-Content qHTS Against Drug Library for the Identification of Small Molecules that Inhibit DYT1 Early Onset Primary Dystonia-Associated Cell Pathology (AID 1645839; calls by dose curve; further: series mostly up to about 46 µM)
In short: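 Readout: %pathology, the punctate EGFP-TorsinA distribution from imaging, as the primary channel and cell count as the toxicity counterscreen. HEK293 Flp-In cells expressing delE TorsinA were induced with tetracycline and treated with compound for 48 h.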

[7] = molecular target: Cytochrome P450 2C9 (Homo sapiens) (UniProt P11712); assay: Cytochrome P450 family 2 subfamily C member 9 (CYP2C9) small molecule antagonists: luciferase biochemical (cell-free) qHTS assay (AID 1645842; active means well fitted curve in the direction sought with a large enough effect in the repeat runs; an effect the other way counts as inactive or inconclusive; further: nearly all actives have a fitted effect of over 55% in size; further: potency means the concentration at half of the fitted maximal effect)
Cytochrome P450 2C9 (Homo sapiens), sequence (P11712 whole entry, looked up): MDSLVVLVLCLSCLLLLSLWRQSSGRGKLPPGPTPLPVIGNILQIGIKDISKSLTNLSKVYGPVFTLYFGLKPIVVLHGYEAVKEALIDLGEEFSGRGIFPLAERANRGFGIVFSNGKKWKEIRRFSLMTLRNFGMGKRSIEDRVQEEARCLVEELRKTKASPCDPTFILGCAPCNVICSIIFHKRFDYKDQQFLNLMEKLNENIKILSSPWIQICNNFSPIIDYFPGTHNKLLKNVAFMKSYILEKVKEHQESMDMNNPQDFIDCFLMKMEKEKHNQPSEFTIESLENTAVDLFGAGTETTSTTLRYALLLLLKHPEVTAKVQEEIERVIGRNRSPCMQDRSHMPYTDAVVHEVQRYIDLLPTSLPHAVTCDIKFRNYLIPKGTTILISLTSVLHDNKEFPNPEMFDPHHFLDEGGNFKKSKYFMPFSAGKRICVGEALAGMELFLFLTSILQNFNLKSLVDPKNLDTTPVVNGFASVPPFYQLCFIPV
In short: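 Luminescence, after 20 min with luciferin detection reagent, reflected CYP2C9 turnover during a 1 h NADPH-driven reaction at 37C. Enzyme-substrate mix contained 0.4% bovine serum albumin and was preincubated with compound 10 min at room temperature.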

Papain (Carica papaya) = Papain (Carica papaya) (UniProt P00784); assay: Primary qHTS assay for inhibitors of the protease papain (AID 1645873);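 further: papain turnover of Z-FR-AMC read as the AMC fluorescence gain over 10 min; series mostly up to about 50 µM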
Papain (Carica papaya), sequence (P00784 whole entry, looked up, the tested form may be a part): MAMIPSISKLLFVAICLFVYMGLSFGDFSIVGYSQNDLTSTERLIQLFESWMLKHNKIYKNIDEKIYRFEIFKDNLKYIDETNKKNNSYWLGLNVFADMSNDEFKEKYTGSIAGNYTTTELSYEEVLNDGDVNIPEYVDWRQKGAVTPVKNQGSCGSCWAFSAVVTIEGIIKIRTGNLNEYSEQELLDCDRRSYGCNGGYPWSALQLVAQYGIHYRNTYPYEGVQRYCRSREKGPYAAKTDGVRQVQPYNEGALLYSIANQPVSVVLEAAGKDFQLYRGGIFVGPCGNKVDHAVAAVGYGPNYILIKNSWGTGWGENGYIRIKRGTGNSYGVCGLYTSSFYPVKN

[8] = Primary qHTS for inhibitors of nuclear receptor binding SET domain protein 2 (NSD2) in an isogenic RCH-ACV NSD2 p.E1099K mutant (9B) (AID 1645876); further: nearly all actives have a fitted effect of over 70% in size; further: potency means the concentration at half of the fitted maximal effect
[9] = Primary qHTS for inhibitors of nuclear receptor binding SET domain protein 2 (NSD2) in an RCH-ACV wild type WT cells (2C) (AID 1645877); further: nearly all actives have a fitted effect of over 70% in size; further: potency means the concentration at half of the fitted maximal effect
[10] = molecular target: Cytochrome P450 2D6 (Homo sapiens) (UniProt P10635); assay: Cytochrome P450 family 2 subfamily D member 6 (CYP2D6) small molecule antagonists: luciferase biochemical (cell-free) qHTS assay (AID 1645840; active means well fitted curve in the direction sought with a large enough effect in the repeat runs; an effect the other way counts as inactive or inconclusive; further: nearly all actives have a fitted effect of over 55% in size; further: potency means the concentration at half of the fitted maximal effect)
Cytochrome P450 2D6 (Homo sapiens), sequence (P10635 whole entry, looked up): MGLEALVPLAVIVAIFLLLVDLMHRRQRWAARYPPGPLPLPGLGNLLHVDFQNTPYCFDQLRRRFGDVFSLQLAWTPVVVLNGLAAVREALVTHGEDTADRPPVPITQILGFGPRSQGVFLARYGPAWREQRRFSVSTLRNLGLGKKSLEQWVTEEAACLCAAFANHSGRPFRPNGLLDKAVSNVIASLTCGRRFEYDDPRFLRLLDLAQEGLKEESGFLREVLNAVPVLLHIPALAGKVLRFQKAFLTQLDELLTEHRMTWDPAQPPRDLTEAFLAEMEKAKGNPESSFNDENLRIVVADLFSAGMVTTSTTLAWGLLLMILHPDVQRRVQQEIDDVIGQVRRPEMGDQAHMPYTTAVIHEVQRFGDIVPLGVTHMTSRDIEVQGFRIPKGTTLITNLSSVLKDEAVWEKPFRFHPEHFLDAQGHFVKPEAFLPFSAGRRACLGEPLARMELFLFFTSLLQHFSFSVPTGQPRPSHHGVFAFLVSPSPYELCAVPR
In short: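 P450-Glo luminescent screen: recombinant CYP2D6 enzyme–proluciferin substrate mix preincubated with compound 10 min at room temperature, then NADPH regeneration added for 1 h at room temperature. Detection reagent added for 20 min; luciferin light read as relative luminescence units.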

[11] = Counterscreen qHTS for small molecule stabilizers of the endoplasmic reticulum resident proteome: GLuc-NoTag assay (AID 1508627);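 further: SH-SY5Y cells given compound then 100 nM thapsigargin to empty ER calcium; series mostly up to about 76 µM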
In short: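 SH-SY5Y cells stably expressing constitutively secreted GLuc (no SERCaMP tag) were pre-incubated 5 h, treated with compound for 19 h, then 100 nM thapsigargin for 4 h at 37C; medium GLuc read by coelenterazine luminescence.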

[12] = Confirmatory qHTS for small molecule stabilizers of the endoplasmic reticulum resident proteome: Secreted ER Calcium Modulated Protein (SERCaMP) assay (AID 1508628); further: nearly all actives have a fitted effect of over 40% in size; further: potency means the concentration at half of the fitted maximal effect
In short: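 SH-SY5Y cells stably expressing GLuc-SERCaMP, treated 16 h with compound (primary 1.53, 7.67, 38.3 uM; confirmation 11 concentrations, up to 76.6 uM), then 100 nM thapsigargin for 4 h. Secreted Gaussia luciferase in medium read by coelenterazine luminescence.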

[13] = molecular target: Rap guanine nucleotide exchange factor 3 (Homo sapiens) (UniProt O95398); assay: Confirmatory qHTS for antagonist of cAMP-regulated guanine nucleotide exchange factor 3 (EPAC1) (AID 1645880); further: nearly all actives have a fitted effect of over 55% in size
Rap guanine nucleotide exchange factor 3 (Homo sapiens), sequence (O95398 whole entry, looked up): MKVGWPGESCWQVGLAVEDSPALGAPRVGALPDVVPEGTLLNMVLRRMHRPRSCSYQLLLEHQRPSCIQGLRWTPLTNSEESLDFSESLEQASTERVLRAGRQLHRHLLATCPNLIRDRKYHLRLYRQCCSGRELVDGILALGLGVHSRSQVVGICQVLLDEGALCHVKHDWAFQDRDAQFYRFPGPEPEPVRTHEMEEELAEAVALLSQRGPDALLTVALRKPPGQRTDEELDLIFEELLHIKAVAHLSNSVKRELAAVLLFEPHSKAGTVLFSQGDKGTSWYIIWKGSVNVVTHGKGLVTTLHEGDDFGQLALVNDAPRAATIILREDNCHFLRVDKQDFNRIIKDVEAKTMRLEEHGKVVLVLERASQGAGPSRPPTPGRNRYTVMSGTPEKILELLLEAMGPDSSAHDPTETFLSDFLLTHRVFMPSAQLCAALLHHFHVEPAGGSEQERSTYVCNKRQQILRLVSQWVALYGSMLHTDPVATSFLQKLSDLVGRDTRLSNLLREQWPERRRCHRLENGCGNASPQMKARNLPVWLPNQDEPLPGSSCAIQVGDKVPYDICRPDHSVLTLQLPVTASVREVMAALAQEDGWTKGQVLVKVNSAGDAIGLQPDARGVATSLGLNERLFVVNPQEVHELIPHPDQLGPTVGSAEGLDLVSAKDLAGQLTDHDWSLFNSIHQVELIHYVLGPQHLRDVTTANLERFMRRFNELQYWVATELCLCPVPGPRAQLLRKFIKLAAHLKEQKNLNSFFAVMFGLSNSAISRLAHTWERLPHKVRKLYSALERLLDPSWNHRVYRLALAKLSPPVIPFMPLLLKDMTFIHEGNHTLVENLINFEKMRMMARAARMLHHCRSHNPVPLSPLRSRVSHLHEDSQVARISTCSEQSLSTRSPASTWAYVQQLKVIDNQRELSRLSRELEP
In short: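 Nucleotide exchange uses 100 nM EPAC1, 250 nM RAP1B-BODIPY-GDP and 50 uM GDP, with compounds in a concentration-titration series. After 5 min at room temperature, fluorescence (480 nm ex/540 nm em) is read every 5 min for 30 min. Data are normalized to control ATA and DMSO.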

[14] = molecular target: Rap guanine nucleotide exchange factor 3 (Homo sapiens) (UniProt O95398); assay: Confirmatory qHTS for agonist of cAMP-regulated guanine nucleotide exchange factor 3 (EPAC1) (AID 1645881); further: potency means the concentration at half of the fitted maximal effect; nearly all actives have a fitted effect of over 75% in size
[15] = molecular target: Rap guanine nucleotide exchange factor 4 (Homo sapiens) (UniProt Q8WZA2); assay: Confirmatory qHTS for agonist of cAMP-regulated guanine nucleotide exchange factor 4 (EPAC2) (AID 1645884);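 further: nucleotide exchange releases bodipy-GDP from Rap1 and this lowers its fluorescence; potency means the concentration at half of the fitted maximal effect; nearly all actives have a fitted effect of over 65% in size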
Rap guanine nucleotide exchange factor 4 (Homo sapiens), sequence (Q8WZA2 whole entry, looked up): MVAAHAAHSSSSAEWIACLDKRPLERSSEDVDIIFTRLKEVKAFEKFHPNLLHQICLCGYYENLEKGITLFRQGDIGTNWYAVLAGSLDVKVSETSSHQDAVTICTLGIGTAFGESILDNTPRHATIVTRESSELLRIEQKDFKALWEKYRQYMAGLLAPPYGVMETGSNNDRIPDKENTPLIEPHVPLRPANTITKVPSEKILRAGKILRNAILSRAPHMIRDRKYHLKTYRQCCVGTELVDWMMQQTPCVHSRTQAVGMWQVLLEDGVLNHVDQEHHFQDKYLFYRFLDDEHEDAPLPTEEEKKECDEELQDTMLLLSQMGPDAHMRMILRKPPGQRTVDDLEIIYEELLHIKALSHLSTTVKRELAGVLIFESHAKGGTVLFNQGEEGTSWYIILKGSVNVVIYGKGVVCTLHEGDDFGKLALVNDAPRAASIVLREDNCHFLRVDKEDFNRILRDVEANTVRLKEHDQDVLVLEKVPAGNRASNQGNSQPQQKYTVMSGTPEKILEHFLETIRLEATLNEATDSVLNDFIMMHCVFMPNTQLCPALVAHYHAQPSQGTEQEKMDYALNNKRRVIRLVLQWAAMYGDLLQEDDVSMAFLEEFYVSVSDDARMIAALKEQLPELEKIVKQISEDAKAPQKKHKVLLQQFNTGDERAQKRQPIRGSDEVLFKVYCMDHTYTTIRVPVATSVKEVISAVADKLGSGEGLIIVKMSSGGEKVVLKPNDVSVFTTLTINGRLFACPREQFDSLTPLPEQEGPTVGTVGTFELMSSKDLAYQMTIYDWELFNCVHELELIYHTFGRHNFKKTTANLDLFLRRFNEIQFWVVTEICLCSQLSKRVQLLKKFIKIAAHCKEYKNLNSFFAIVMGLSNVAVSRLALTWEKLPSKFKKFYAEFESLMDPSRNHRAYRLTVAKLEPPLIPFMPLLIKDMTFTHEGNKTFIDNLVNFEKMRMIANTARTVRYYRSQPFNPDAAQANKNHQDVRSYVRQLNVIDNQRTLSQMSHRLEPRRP

[16] = Validation qHTS assay for inhibitors of Activation Induced Cytidine Deaminase (AID): UDG Counterscreen signal (AID 1347427)
In short: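 Counterscreen read of UDG activity (2 U/mL, 4/3x) in the FRET deamination format with AID (1 uM, 4/3x), DJC20/DJC23 substrates (250 nM, 4x), 4 h at room temperature. NaOH stop, fluorescence at 560 ex/665 em.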

SMILES | Potency [1] | Potency [2] | Potency [3] | Potency [4] | Potency [5] | Potency [6] | Potency [7] | Potency (Papain (Carica papaya)) | Potency [8] | Potency [9] | Potency [10] | Potency [11] | Potency [12] | outcome [13] | Potency [14] | Potency [15] | Potency [16]
NS(=O)(=O)c1cc2c(cc1Cl)NCNS2(=O)=O | inactive | inactive | inactive | inactive | inactive | inactive | inactive | inactive | inactive | inactive | – | – | – | – | – | – | –
Clc1ccc(C(c2ccccc2Cl)C(Cl)Cl)cc1 (centres undefined) | inactive | inactive | inactive | inactive | inactive | inactive | 12.3 µM (active) | inactive | inactive | inactive | inactive | – | – | – | – | – | –
Nc1c2c(nc3ccccc13)CCCC2 | inactive | inactive | inactive | inactive | inactive | inactive | inactive | – | inactive | inactive | 9.77 µM (active) | – | – | – | – | – | –
CCCNCC(O)COc1ccccc1C(=O)CCc1ccccc1 (centres undefined) | inactive | inactive | inactive | inactive | – | – | – | inactive | 18.6 µM (active) | 15 µM (active) and 16.6 µM (active) | – | inactive | inactive | – | – | – | –
OCCN(CCO)c1nc(N2CCCCC2)c2nc(N(CCO)CCO)nc(N3CCCCC3)c2n1 | inactive | inactive | 14.1 µM (active) | inactive and 11.2 µM (active) | inactive | – | – | inactive | 6.68 µM (active) and inactive | 6.68 µM (active) and inactive | – | inactive | 31.6 µM (active) | inactive | 79.3 µM (active) and 70.6 µM (active) and 63 µM (active) | 79.3 µM (active) and 70.6 µM (active) and 112 µM (active) | –
CC[N+](CC)(CC)CCOc1cccc(OCC[N+](CC)(CC)CC)c1OCC[N+](CC)(CC)CC | inactive | inactive | – | – | – | inactive | inactive | inactive | inactive | inactive | – | – | – | – | – | – | inactive
CS(=O)(=O)Nc1ccc([N+](=O)[O-])cc1Oc1ccccc1 | inactive | inactive | – | – | – | inactive | 13.8 µM (active) | inactive | inactive | inactive | – | – | – | – | – | – | inactive
Nc1ccn([C@H]2CC[C@@H](CO)O2)c(=O)n1 | inactive | inactive | inactive | inactive | inactive | inactive | inactive | inactive | – | – | inactive | – | – | – | – | – | –
NC(CO)C(=O)NNCc1ccc(O)c(O)c1O (centres undefined) | inactive | inactive | inactive | inactive | inactive | inactive | – | inactive | 26.3 µM (active) | – | – | – | – | – | – | – | –
O=C1N(c2ccccc2)c2ccccc2C1(Cc1ccncc1)Cc1ccncc1 | inactive | inactive | inactive | inactive | inactive | inactive | 2.19 µM (active) | inactive | inactive | inactive | inactive | – | – | – | – | – | –
COc1ccc2c(c1)c(CC(=O)O)c(C)n2C(=O)c1ccc(Cl)cc1 | inactive | inactive | inactive | inactive | inactive | – | 11 µM (active) | inactive | inactive | inactive | – | – | – | – | – | – | –
Cc1cc(C(C)(C)C)c(O)c(C)c1CC1=NCCN1 | inactive | inactive | inactive | inactive | – | inactive | inactive | inactive | inactive | inactive | – | – | – | – | – | – | –
CC12CC3CC(C)(C1)CC(N)(C3)C2 | inactive | inactive | inactive | inactive | inactive | – | – | inactive | inactive | – | – | inactive | 11.2 µM (active) and 39.8 µM (active) | – | – | – | –
Cc1cn([C@H]2C=C[C@@H](CO)O2)c(=O)[nH]c1=O | inactive | inactive | inactive | inactive | inactive | inactive | inactive | inactive | inactive | inactive | – | – | – | – | – | – | –
